The text below walks through data of ChEMBL document CHEMBL1961873, “Compounds: GSK PKIS; Assays: Nanosyn kinase panel” (2012).

For assay [1], the target named is Serine/threonine-protein kinase MARK2 (Homo sapiens) (UniProt Q7KZI7). As to conditions: at 1 µM.
Assay [2] deals with PAS domain-containing serine/threonine-protein kinase (Homo sapiens) (UniProt Q96RG2). To be noted: at 0.1 µM.
For assay [3] the target is unchanged. To be noted: at 1 µM.
Assay [4] deals with Phosphorylase b kinase gamma catalytic chain, skeletal muscle/heart isoform (Homo sapiens) (UniProt Q16816). As to conditions: at 0.1 µM.
Assay [5] shares this target. To be noted: at 1 µM.
Assay [6] has as its target T1, Phosphorylase b kinase gamma catalytic chain, liver/testis isoform (Homo sapiens) (UniProt P15735).
T1 sequence (whole entry): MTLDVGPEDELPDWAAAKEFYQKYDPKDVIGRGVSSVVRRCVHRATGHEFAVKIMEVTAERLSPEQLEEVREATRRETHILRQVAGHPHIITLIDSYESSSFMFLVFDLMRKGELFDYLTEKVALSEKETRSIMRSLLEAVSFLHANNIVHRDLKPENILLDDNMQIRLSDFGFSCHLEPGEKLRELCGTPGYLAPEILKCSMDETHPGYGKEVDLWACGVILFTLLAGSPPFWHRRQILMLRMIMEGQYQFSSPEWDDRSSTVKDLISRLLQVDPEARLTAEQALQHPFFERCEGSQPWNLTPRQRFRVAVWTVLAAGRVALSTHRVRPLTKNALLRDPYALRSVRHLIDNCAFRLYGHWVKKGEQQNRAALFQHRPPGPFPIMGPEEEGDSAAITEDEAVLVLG
To be noted: at 0.1 µM.

Assay [7] addresses T1, Phosphorylase b kinase gamma catalytic chain, liver/testis isoform (Homo sapiens). To be noted: at 1 µM.
In assay [8] the target is Serine/threonine-protein kinase pim-1 (Homo sapiens) (UniProt P11309). As to conditions: at 0.1 µM.
Assay [9] shares this target. To be noted: at 1 µM.
For assay [10], the target named is Serine/threonine-protein kinase pim-2 (Homo sapiens) (UniProt Q9P1W9). As to conditions: at 0.1 µM.
Assay [11] has the same target. As to conditions: at 1 µM.
Assay [12] has as its target Serine/threonine-protein kinase pim-3 (Homo sapiens) (UniProt Q86V86). As to conditions: at 0.1 µM.
For assay [13] the target is unchanged. To be noted: at 1 µM.
The target in assay [14] is T2, MAP kinase-activated protein kinase 5 (Homo sapiens) (UniProt Q8IW41).
T2 sequence (whole entry): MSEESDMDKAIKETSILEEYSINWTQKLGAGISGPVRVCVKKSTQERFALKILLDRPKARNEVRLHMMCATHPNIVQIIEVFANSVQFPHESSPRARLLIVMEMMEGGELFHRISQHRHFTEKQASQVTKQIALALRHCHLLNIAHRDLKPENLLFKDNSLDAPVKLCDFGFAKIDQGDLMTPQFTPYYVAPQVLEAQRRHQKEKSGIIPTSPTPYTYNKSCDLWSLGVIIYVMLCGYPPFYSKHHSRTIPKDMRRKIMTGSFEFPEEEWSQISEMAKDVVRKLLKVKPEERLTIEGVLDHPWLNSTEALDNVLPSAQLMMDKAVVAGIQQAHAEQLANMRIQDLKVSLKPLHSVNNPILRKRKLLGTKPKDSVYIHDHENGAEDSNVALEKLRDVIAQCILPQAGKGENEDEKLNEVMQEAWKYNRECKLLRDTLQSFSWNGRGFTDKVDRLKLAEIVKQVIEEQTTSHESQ
As to conditions: at 0.1 µM.

For assay [15], the target named is T2, MAP kinase-activated protein kinase 5 (Homo sapiens). To be noted: at 1 µM.
The target of assay [16] is Serine/threonine-protein kinase SIK1 (Homo sapiens) (UniProt P57059). As to conditions: at 0.1 µM.
For assay [17] the target is unchanged. To be noted: at 1 µM.
Assay [18] deals with Serine/threonine-protein kinase SIK2 (Homo sapiens) (UniProt Q9H0K1). To be noted: at 0.1 µM.
The target is the same in assay [19]. To be noted: at 1 µM.
In assay [20] the target is T3, Serine/threonine-protein kinase TBK1 (Homo sapiens) (UniProt Q9UHD2).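 Note: values are the mean TBK1 inhibition, taken from the GSK PKIS screening data.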
T3 sequence (whole entry): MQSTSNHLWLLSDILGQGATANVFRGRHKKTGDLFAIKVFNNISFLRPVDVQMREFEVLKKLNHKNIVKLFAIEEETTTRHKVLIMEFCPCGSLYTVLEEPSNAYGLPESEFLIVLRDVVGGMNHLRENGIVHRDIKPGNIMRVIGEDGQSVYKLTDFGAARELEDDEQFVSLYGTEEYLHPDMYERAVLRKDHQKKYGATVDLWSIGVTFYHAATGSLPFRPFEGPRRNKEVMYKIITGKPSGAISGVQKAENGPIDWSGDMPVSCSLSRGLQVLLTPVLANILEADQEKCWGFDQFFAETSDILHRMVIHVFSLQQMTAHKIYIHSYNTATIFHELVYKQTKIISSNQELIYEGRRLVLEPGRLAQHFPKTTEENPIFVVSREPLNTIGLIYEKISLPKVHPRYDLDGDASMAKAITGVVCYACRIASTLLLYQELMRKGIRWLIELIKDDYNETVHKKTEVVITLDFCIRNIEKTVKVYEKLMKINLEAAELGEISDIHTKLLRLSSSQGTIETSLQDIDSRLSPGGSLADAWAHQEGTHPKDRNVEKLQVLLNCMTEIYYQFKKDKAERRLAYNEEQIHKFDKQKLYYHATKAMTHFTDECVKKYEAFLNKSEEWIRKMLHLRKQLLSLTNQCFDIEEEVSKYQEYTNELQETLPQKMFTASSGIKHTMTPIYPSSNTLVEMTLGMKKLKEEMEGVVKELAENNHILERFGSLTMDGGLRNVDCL
As to conditions: at 0.1 µM.

Serine/threonine-protein kinase SIK2 (Homo sapiens), sequence (Q9H0K1 whole entry, looked up): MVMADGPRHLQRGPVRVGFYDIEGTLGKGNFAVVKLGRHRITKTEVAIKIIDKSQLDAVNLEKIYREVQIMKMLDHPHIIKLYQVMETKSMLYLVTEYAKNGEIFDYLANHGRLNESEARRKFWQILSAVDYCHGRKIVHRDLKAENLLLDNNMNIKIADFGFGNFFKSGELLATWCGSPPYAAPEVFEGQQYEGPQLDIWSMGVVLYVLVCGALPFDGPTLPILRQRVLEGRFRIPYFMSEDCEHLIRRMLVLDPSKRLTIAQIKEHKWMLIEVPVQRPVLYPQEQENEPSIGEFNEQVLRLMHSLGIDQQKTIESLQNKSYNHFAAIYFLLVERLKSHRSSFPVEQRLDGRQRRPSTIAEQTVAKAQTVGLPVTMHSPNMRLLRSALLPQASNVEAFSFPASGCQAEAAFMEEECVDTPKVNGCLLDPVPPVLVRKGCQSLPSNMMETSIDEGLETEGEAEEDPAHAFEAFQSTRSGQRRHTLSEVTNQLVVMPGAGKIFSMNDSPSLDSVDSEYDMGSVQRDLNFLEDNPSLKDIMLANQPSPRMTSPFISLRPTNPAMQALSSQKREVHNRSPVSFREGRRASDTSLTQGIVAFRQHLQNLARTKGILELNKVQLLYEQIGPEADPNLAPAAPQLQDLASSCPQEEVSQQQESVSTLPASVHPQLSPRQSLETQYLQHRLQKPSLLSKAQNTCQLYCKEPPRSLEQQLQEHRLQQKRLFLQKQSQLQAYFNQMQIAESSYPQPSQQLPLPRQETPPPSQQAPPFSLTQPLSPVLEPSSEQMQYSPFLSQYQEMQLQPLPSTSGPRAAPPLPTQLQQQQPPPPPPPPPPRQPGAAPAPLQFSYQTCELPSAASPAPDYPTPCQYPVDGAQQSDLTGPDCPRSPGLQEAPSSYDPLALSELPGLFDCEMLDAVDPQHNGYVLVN
Phosphorylase b kinase gamma catalytic chain, skeletal muscle/heart isoform (Homo sapiens), sequence (Q16816 whole entry, looked up, canonical isoform): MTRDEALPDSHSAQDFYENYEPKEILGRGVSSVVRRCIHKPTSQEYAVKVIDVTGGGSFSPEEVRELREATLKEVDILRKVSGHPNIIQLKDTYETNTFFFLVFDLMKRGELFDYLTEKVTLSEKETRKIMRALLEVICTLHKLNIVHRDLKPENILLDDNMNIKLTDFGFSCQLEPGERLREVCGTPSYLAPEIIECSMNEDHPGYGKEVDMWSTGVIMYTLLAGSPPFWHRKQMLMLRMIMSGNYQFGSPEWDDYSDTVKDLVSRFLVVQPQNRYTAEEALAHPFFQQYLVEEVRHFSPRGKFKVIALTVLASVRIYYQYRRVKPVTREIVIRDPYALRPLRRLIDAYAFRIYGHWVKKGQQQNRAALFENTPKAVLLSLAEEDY
Serine/threonine-protein kinase pim-2 (Homo sapiens), sequence (Q9P1W9 whole entry, looked up): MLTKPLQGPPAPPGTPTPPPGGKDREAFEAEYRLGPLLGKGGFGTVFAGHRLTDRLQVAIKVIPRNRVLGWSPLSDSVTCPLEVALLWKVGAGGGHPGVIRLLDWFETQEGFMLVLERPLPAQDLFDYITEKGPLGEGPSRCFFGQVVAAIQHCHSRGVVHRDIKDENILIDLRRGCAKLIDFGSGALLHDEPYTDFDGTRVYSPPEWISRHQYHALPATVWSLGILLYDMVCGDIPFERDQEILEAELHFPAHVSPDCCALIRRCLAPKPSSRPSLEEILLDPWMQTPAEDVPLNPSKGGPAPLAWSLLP
PAS domain-containing serine/threonine-protein kinase (Homo sapiens), sequence (Q96RG2 whole entry, the tested form may be a part): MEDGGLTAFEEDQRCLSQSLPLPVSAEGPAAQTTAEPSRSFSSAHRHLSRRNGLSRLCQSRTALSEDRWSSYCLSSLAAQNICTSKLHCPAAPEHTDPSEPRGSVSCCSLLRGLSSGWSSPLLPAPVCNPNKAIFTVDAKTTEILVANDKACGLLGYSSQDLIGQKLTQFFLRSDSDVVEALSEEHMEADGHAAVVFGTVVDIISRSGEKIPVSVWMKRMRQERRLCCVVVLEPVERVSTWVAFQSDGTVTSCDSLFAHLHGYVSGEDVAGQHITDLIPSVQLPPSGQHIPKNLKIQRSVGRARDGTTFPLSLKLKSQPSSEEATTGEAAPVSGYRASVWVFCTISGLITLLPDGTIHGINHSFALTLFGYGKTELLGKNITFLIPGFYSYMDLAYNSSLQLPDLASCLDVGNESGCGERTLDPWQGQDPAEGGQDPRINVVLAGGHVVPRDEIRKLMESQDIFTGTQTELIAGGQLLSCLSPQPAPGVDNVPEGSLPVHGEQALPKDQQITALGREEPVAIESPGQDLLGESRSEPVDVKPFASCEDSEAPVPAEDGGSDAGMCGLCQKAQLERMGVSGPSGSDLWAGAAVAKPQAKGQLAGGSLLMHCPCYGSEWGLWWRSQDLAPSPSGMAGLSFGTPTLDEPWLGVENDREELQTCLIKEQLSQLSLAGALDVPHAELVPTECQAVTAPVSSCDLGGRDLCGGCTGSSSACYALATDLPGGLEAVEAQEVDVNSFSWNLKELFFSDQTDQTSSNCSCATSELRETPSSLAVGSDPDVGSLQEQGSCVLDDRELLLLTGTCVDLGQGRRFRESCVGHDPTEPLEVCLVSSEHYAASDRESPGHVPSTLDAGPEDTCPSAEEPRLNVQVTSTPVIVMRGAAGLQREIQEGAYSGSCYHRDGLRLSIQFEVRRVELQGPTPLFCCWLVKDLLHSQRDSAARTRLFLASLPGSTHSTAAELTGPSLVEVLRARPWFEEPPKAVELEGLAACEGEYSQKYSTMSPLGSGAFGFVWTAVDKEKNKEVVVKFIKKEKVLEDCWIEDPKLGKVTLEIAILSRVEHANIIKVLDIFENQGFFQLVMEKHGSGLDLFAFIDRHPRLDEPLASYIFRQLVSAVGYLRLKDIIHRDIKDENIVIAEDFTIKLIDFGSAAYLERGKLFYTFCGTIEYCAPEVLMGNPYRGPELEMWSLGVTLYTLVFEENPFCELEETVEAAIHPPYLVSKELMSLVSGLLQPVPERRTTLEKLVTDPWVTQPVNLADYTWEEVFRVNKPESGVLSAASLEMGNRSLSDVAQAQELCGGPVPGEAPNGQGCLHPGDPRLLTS
Serine/threonine-protein kinase pim-1 (Homo sapiens), sequence (P11309 whole entry, looked up): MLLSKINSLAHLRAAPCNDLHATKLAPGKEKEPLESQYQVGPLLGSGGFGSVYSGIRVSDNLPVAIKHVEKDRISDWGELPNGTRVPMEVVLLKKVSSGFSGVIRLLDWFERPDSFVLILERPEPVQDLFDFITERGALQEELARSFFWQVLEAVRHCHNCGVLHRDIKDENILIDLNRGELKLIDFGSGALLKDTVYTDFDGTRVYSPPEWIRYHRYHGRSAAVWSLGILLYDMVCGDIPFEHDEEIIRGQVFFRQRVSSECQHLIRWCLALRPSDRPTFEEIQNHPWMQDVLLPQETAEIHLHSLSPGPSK
Serine/threonine-protein kinase MARK2 (Homo sapiens), sequence (Q7KZI7 whole entry, the tested form may be a part): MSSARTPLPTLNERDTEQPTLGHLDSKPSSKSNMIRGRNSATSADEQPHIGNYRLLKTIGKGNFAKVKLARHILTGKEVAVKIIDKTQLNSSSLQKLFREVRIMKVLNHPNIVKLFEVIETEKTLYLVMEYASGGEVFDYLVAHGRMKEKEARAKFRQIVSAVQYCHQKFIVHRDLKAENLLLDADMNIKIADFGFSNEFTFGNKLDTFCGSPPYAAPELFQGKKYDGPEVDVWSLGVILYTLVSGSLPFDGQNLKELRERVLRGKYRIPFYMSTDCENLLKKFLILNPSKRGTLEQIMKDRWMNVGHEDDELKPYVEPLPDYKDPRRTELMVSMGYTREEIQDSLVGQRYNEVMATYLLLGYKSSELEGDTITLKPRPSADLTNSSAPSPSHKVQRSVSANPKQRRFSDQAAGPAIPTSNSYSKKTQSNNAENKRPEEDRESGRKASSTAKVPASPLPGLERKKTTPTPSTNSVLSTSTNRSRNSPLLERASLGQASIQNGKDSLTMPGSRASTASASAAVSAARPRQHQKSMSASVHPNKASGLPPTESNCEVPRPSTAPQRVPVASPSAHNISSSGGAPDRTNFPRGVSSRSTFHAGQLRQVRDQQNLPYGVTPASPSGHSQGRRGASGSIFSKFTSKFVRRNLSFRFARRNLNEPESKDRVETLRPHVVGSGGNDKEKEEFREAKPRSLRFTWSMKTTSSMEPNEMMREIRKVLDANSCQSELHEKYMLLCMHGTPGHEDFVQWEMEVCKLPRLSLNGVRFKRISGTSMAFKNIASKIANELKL

As usually defined, the inhibition is the drop in the measured response relative to a control, in per cent. On to `O=C1NC(=O)C(c2ccc(Cl)cc2)=C1Nc1ccc(Cl)c(C(=O)O)c1`, for which the inhibition in [1] is 2.17%; in [2], -0.66%; in assay [3] it was -1.05%; in [4] it was -1.07%; in assay [5] it was 1.44%; in assay [6] it was -3.95%. The inhibition was -5.8% in [7]; -0.65% in assay [8]; -0.5% in assay [9]; 1.05% in [10]; 0.1% in [11]; 0.19% in assay [12]. In addition, the inhibition in assay [13] was -0.33%; in assay [14], -0.91%; in assay [15] it was -0.59%; in assay [16], -6.41%; in assay [17], -4.82%; in assay [18], -6%. Besides, the inhibition in [19] is -3.21%; in [20], -0.72%.

For the molecule `COc1cc(C=NNc2ncnc3c2cnn3-c2ccccc2)ccc1O`, the inhibition in assay [1] was 6.47%; in [2], 0.58%; in assay [3], -3.11%; in assay [4] it was 2.48%; in [5], 11.3%; in assay [6], 3.34%. The inhibition in assay [7] was 2%; in assay [8], 1.39%; in assay [9] it was 1.57%; in assay [10] it was -0.02%; in [11], 2.11%; in assay [12], -0.48%. The inhibition is -0.21% in [13]; 0.22% in assay [14]; -0.53% in assay [15]; 5.32% in assay [16]; 18.5% in assay [17]; 7.72% in [18]. Also, the inhibition in [19] worked out at 20.4%; in [20], 3.55%.

On to `CCn1c(-c2nonc2N)nc2c(N3CCCC3)nccc21`, for which the inhibition is 3.46% in [1]; -0.88% in assay [2]; -1.38% in [3]; 3.74% in assay [4]; -1.02% in assay [5]; -3.65% in [6]. The inhibition in assay [7] is -3.95%; in assay [8], 0.8%; in [9], 1.03%; in assay [10], -0.33%; in assay [11], 0.29%; in [12], -0.84%. Besides, the inhibition is 1% in assay [13]; -0.99% in [14]; -0.15% in assay [15]; -7.25% in assay [16]; -2.47% in assay [17]; -7.08% in assay [18]. For the same molecule, the inhibition in assay [19] was -6.02%; in [20], -0.24%.

Regarding `CCn1c(-c2nonc2N)nc2cncc(C(=O)N3CCNCC3)c21`, the inhibition in assay [1] was 2.03%; in assay [2], -1.71%; in [3], -0.89%; in assay [4] it was 3.09%; in assay [5], 4.51%; in assay [6] it was 8.34%. Further, the inhibition in [7] was 7.28%; in assay [8] it was 0.31%; in assay [9], 2.05%; in [10], -0.98%; in [11], -0.88%; in [12], 0.06%. Moreover, the inhibition in [13] was determined as 2.39%; in assay [14], 2.77%; in assay [15], 2.41%; in [16] it was 4.86%; in assay [17], 14.2%; in assay [18], 6%. Besides, the inhibition in assay [19] turned out to be 6.58%; in [20] it was 6.79%.

Consider `COc1cccc(-n2ncc3c(N/N=C/c4cccc(F)c4)ncnc32)c1`, for which the inhibition in [1] was 2.5%; in assay [2] it was -0.33%; in assay [3], -1.6%; in [4] it was 5.06%; in [5], 9%; in [6], 2.06%. Further, the inhibition is 1.7% in assay [7]; -0.24% in [8]; 0.52% in [9]; -3.26% in assay [10]; -2.82% in [11]; -0.58% in assay [12]. Besides, the inhibition in [13] was -0.78%; in [14] it was 0.63%; in assay [15] it was 0.71%; in assay [16], 5.56%; in [17], 11.9%; in [18], 5.11%. Further, the inhibition in assay [19] worked out at 14.4%; in assay [20], 1.92%.

For `CNC(=O)c1cncc(/C=C/c2c(Cl)cccc2Cl)c1`, the inhibition in assay [1] was 2.64%; in assay [2], -1.52%; in assay [3] it was -0.36%; in [4], 0.96%; in [5] it was 8.72%; in assay [6] it was 4.13%. Moreover, the inhibition is 4.55% in assay [7]; -0.49% in assay [8]; 1.79% in [9]; -3.71% in assay [10]; -0.92% in assay [11]; 1.26% in [12]. For the same molecule, the inhibition in assay [13] came to 7.42%; in assay [14], 1.11%; in [15], 1.46%; in assay [16], 11.9%; in [17], 50.9%; in assay [18], 2.71%. Further, the figures for the inhibition in assay [19] and in [20] were 17.3% and 2.82%, respectively.
